Experimental data from article PMC4336329 (PLoS ONE, 2015).
Out of some 310,000 compounds screened, about 14,000 (4.5%) showed an effect of 50% or more. The effect is printed as a negative number. The sample holds strong results, similar compounds and a random draw of the others, so the mix is not that of the screen.

target: human ether-à-go-go-related gene (hERG) potassium channel (human, UniProt Q12809); assay: primary screen, population patch clamp on CHO cells stably expressing hERG; higher = less effect of the substance
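Note: peak tail current of the secondary pulse compared with the same well before compound.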

Chain of human ether-à-go-go-related gene (hERG) potassium channel (Q12809 whole entry, looked up): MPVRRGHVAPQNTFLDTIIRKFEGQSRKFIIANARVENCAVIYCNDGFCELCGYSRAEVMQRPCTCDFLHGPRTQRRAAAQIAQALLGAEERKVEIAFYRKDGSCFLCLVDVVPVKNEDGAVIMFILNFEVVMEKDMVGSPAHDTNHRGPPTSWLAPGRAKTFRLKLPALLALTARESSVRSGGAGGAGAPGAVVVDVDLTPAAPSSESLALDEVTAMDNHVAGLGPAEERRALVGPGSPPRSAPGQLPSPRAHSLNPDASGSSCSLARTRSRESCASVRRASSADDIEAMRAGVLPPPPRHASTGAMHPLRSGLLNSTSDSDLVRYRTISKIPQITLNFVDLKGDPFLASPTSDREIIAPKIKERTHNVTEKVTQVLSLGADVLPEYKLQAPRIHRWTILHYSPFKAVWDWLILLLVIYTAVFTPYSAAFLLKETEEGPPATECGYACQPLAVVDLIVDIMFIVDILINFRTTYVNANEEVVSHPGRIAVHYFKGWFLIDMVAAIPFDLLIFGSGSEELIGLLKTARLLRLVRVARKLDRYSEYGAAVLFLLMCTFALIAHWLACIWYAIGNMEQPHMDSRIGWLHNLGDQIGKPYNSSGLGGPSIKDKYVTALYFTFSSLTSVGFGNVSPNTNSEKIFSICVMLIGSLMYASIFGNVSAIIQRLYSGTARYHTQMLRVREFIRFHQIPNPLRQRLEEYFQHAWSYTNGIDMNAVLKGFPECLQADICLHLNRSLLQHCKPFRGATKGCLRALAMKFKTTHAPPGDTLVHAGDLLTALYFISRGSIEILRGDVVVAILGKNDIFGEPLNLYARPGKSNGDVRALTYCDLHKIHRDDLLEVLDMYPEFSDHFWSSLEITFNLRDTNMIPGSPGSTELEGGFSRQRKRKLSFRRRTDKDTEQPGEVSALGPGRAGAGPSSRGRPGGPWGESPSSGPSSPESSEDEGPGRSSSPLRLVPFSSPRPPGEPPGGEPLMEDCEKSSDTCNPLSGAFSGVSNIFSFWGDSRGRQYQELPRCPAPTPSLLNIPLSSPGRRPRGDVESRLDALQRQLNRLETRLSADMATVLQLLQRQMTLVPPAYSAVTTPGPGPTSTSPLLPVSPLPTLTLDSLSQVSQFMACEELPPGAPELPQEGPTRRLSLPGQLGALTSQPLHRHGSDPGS

In order of rising “hERG current change (%, negative = inhibition) at 10uM” value:
1. O=C(c1cc2cc(F)ccc2[nH]1)N(Cc1cccnc1)CC1CCCN(C2CCCCC2)C1 (stereo not drawn)  -77.5%
2. NC(=S)N/N=C1\CCOc2ccc(F)cc21  -76.9%
3. O=C(c1cc2ccccc2[nH]1)N(Cc1cccnc1)CC1CCCN(C2CCCCC2)C1 (stereo not drawn)  -73.7%
4. Cc1nn(Cc2ccc(Cl)cc2)c(C)c1NC(=O)c1ccc([N+](=O)[O-])cc1  -72.6%
5. Cc1nn(Cc2ccc(Cl)cc2)c(C)c1NC(=O)c1c(-c2ccccc2)noc1C  -65.1%
6. CN(CCO)c1nc(N)c2c(N)nc3c(c2c1C#N)CC(=O)N3C1CCCC1  -63.5%
7. Cc1nn(Cc2ccccc2)c(C)c1NC(=O)c1ccc([N+](=O)[O-])cc1[N+](=O)[O-]  -57%
8. CCN(CC)P(=O)(Nc1ccc([N+](=O)[O-])cc1)c1c(C)nn(CCC#N)c1NC(=O)c1ccc(Cl)cc1 (stereo not drawn)  -56.9%
9. CCC1Oc2ccc(C)cc2N(CC(=O)NCCCN2CCN(Cc3ccccc3)CC2)C1=O (stereo not drawn)  -53.9%
10. CCC1Oc2ccccc2N(CC(=O)NCCCN2CCN(c3ccc(OC)cc3)CC2)C1=O (stereo not drawn)  -50.4%
11. CCC1Oc2ccccc2N(CC(=O)NCCCN2CCN(Cc3ccccc3)CC2)C1=O (stereo not drawn)  -42%
12. COC(=O)c1ccccc1C(=O)N(Cc1cccnc1)CC1CCCN(C2CCCCC2)C1 (stereo not drawn)  -40%
13. CCC1Oc2ccc(C)cc2N(CC(=O)NCCCN2CCCC2)C1=O (stereo not drawn)  -34.7%
14. O=C(Nc1cnn(Cc2ccc(Cl)cc2)c1)c1ccc([N+](=O)[O-])cc1  -31.4%
15. CN(CCO)c1nc(N)c2c(N)nc3c(c2c1C#N)CC(=O)N3Cc1cccs1  -29.6%
16. O=C(COC(=O)c1cccc(C(=O)OCC(=O)NCc2ccc(F)cc2)n1)NCc1ccc(F)cc1  -15.5%
17. Cc1cc(C(=O)Nc2c(C)nn(Cc3ccc(Cl)cc3)c2C)no1  -15.4%
18. Cc1ccc(NC(=S)N(CCN2CCOCC2)Cc2ccccc2F)cc1Cl  -12.3%
19. Cc1cc(C)c2c(n1)nn1c(C)c(CCC(=O)NCc3ccco3)c(C)nc21  -12.1%
20. Cc1nn(Cc2ccccc2)c(C)c1NC(=O)Cn1nc([N+](=O)[O-])c(Cl)c1C  -10.4%
21. COC(=O)CSc1cc([N+](=O)[O-])cc2c1c(C1OCCO1)nn2-c1ccccc1  -5.4%
22. CCC1Oc2ccccc2N(CC(=O)NCCCN2CCOCC2)C1=O (stereo not drawn)  -4.71%
23. CCOC(=O)CSc1nnc2n1C(C)(C)Cc1ccccc1-2  -4.66%
24. Cc1cc(OC(C)C(=O)N[C@H](C(=O)O)c2ccccc2)c2c3c(c(=O)oc2c1)CCC3 (stereo partly drawn)  -3.23%
25. Cn1nccc1C(=O)N(CCN1CCCCC1)CC1CCCN(C2CCCC2)C1 (stereo not drawn)  -2.29%
26. CCOC(=O)c1c(NCC(C)C)c2ccccc2[nH]c1=O  -1.01%
27. O=C(c1cccs1)N(CCN1CCCCC1)CC1CCCN(C2CCCC2)C1 (stereo not drawn)  1.03%
28. Cc1cc(C(=O)OCC(=O)Nc2nccs2)c2ccccc2n1  1.22%
29. Cc1cc(C(=O)Nc2c(C)nn(Cc3ccccc3)c2C)on1  1.26%
30. NC(=S)N/N=C1\CCOc2ccc(Cl)cc21  1.36%
31. CCC1Oc2ccccc2N(CC(=O)NCCCN2CCN(CC)CC2)C1=O (stereo not drawn)  2.97%
32. CCN(CC)P(=O)(Nc1ccc([N+](=O)[O-])cc1)c1c(C)nn(CCC#N)c1NC(=O)c1ccc(Cl)cc1Cl (stereo not drawn)  3.17%
33. CC(=O)N(Cc1cccnc1)Cc1cc2ccccc2[nH]c1=O  3.63%
34. Cc1cccc(C(=O)NNC(=O)c2ccc(Br)cc2)c1  4.62%
35. CCn1nc(C)c(NC(=O)c2ccc(Cl)cc2)c1C  5.72%
36. CCN(CC)P(=O)(Nc1ccc(Br)cc1)c1c(C)nn(CCC#N)c1NC(=O)c1ccc(Cl)cc1 (stereo not drawn)  7.19%
37. O=C(Nc1cccc(Cl)c1Cl)c1snnc1-c1ccccc1  7.74%
38. CCOc1cc(C(=O)N=c2sccn2C)cc(Br)c1OC  8.84%
39. CCN(CC(=O)Nc1c(F)cccc1F)C(=O)c1ccc2c(c1)S(=O)(=O)N=C1CCCCCN12  9.69%
40. N#Cc1c(N(CCO)CCO)nc(N)c2c(N)nc3c(c12)CC(=O)N3CC1CCCO1 (stereo not drawn)  10%
41. CNC(=O)COC(=O)c1ccc(NC(=O)CC#N)cc1  11.9%
42. NC(=S)N/N=C1\CC(c2ccc3c(c2)OCCO3)Oc2ccc(F)cc21 (stereo not drawn)  12.9%
43. Cc1onc(-c2ccccc2)c1C(=O)NCc1ccc(Cl)cc1  13.8%
44. O=S(=O)(NCc1cn2ccsc2n1)c1cccs1  15.6%
45. O=C(CSc1oc(-c2cccs2)nc1S(=O)(=O)c1ccccc1)NC1CCCCC1  17.7%
